What all share (assay): protein-binding microarray (PBM); PBM: ~300 nM protein, 6 mM HEPES pH 7.8, 80 mM KCl, 0.5 mM EDTA, 0.5 mM EGTA, 6% glycerol, 35 ng/ul poly-dIdC, 1% milk, 1 h, room temperature; Ap Aiptasia and Nv Nematostella (sea anemones) / Co Capsaspora / Aq Amphimedon (sponge) / Dm Drosophila / Hu human; RHD is the Rel homology domain; high values mean tight binding
Holding throughout (settings): dsDNA, one strand shown

For assay [1], the target named is T1, GST-Ap-NF-kB RHD (Exaiptasia pallida (Aiptasia), UniProt A0A913YAJ5 2-422).
T1 sequence: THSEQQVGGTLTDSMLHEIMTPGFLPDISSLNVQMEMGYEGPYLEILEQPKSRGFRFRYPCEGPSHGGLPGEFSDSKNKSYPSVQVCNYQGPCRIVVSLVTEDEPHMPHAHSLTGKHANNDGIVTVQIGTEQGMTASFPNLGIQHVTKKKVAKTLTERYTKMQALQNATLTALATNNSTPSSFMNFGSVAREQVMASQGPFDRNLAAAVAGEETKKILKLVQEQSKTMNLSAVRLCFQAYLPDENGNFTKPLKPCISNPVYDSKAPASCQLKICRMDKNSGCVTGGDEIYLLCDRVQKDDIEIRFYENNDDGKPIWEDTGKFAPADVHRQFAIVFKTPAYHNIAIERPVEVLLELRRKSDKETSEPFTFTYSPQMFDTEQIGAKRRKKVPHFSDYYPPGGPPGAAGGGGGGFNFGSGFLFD

Assay [2] has as its target T2, GST-Nv-NF-kB (Cys allele) (Nematostella vectensis, UniProt E5G601 2-411).
T2 sequence: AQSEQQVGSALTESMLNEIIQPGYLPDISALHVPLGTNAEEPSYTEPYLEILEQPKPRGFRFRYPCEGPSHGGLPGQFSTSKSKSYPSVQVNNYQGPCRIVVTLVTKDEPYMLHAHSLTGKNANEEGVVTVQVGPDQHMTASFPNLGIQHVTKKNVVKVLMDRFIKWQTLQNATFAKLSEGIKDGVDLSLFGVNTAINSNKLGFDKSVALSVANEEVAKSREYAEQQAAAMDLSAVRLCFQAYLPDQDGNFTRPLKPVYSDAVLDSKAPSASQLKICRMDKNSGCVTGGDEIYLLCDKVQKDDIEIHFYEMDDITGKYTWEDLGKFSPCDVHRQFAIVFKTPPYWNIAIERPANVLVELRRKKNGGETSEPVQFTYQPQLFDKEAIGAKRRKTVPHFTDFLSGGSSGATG

For assay [3], the target named is T3, GST-Nv-NF-kB (Ser allele) (Nematostella vectensis, UniProt A7UNT2 2-411).
T3 sequence: T2 sequence with Q21R, C66S, S207N, E215Q, V217A, E225K, A268E, D399E

Assay [4] has as its target T4, GST-Co-NF-kB (Capsaspora owczarzaki, UniProt F1ARL5 200-546).
T4 sequence: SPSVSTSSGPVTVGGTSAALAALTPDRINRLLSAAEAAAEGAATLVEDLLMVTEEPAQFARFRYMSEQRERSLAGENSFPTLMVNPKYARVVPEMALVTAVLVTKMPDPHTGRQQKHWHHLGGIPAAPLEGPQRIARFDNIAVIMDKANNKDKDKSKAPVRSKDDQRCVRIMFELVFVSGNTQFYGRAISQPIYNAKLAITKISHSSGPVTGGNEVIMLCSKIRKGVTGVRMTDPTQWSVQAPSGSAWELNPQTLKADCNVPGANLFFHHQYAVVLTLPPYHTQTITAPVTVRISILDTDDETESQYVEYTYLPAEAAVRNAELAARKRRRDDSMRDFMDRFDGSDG

For assay [5], the target named is T5, GST-Dm-Relish (Drosophila melanogaster, UniProt Q94527 99-473).
T5 sequence: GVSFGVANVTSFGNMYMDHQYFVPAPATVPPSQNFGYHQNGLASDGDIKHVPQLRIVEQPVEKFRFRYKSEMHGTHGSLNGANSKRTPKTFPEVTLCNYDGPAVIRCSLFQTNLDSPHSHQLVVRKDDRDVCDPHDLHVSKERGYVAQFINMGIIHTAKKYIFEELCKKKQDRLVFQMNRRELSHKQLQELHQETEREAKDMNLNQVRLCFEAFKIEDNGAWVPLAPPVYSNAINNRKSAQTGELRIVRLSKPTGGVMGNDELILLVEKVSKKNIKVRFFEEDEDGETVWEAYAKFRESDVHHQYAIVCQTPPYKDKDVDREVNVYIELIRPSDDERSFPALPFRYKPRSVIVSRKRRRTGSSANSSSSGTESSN

In assay [6] the target is T6, GST-Aq-NF-kB (Amphimedon queenslandica, UniProt A9Y5G7 2-389).
T6 sequence: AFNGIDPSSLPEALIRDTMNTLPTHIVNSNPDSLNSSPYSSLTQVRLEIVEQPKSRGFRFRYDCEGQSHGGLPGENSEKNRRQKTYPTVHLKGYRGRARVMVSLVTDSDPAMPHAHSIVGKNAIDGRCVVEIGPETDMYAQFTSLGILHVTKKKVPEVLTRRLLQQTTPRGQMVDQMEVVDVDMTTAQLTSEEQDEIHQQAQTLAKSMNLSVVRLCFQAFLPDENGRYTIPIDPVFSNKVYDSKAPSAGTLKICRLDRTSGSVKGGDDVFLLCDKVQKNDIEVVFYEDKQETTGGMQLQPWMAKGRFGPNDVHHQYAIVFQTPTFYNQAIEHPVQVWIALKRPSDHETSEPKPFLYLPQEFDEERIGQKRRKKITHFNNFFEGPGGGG

Assay [7] deals with GST-Hu-p50 (Homo sapiens, UniProt P19838 7-356).
GST-Hu-p50, sequence (P19838 7-356): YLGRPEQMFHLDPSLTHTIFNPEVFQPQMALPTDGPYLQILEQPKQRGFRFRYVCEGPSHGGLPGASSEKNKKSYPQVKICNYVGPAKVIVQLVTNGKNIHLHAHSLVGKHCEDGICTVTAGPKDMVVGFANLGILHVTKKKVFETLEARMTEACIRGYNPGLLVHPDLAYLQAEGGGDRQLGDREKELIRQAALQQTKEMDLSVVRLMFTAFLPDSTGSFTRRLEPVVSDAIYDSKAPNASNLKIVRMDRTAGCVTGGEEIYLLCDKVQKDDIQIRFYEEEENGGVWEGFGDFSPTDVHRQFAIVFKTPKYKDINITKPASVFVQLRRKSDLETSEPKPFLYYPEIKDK

Changes are numbered by the printed parent chain.

Turning to “CCGATTAACATCAGGGGATGTTATGATGTTAATCGGGTCTTGATTCGCTTGACGCTGCTG”, the binding signal was determined as 5.57 z-score in assay [1]; 6.43 z-score in assay [2]; 7.06 z-score in assay [3]; 3.17 z-score in assay [4]; 5.86 z-score in assay [5]; 5.53 z-score in assay [6]. The binding signal in assay [7] is 5.29 z-score.
“CCGATTAACATCACGGGTATTCCTGATGTTAATCGGGTCTTGATTCGCTTGACGCTGCTG”: the binding signal in assay [1] was found to be 4.85 z-score; in assay [2], 5.05 z-score; in assay [3], 3.76 z-score; in assay [4], 1.3 z-score; in assay [5], 6.78 z-score; in assay [6], 5.48 z-score. In assay [7], this sequence had a binding signal of 3.53 z-score.
With “CCGATTAACATCAGAACTCCCCCTGATGTTAATCGGGTCTTGATTCGCTTGACGCTGCTG”, the binding signal in assay [1] was 7.91 z-score; in assay [2], 6.48 z-score; in assay [3], 7.12 z-score; in assay [4], 6.15 z-score; in assay [5] it was 5.58 z-score; in assay [6] it was 6.48 z-score. The sequence also yielded a binding signal in assay [7] of 7.11 z-score.
As to “CCGATTAACATCAGAACACCCCCTGATGTTAATCGGGTCTTGATTCGCTTGACGCTGCTG”, the binding signal was determined as 5.58 z-score in assay [1]; 4.69 z-score in assay [2]; 4.4 z-score in assay [3]; 3.33 z-score in assay [4]; 4.87 z-score in assay [5]; 5.48 z-score in assay [6]. Besides, the binding signal in assay [7] was 5.09 z-score.
“CCGATTAACATCAAAGTTCCCCCTGATGTTAATCGGGTCTTGATTCGCTTGACGCTGCTG”: the binding signal in assay [1] was 8.84 z-score; in assay [2], 8.65 z-score; in assay [3], 9.29 z-score; in assay [4], 11.3 z-score; in assay [5] it was 8.65 z-score; in assay [6], 7.49 z-score. Further, the binding signal in assay [7] was 6.75 z-score.
“CCGATTAACATCAGGGACTTTCATGATGTTAATCGGGTCTTGATTCGCTTGACGCTGCTG”: the binding signal in assay [1] stood at 6.28 z-score; in assay [2] it was 7.24 z-score; in assay [3], 7.09 z-score; in assay [4] it was 1.04 z-score; in assay [5], 5.59 z-score; in assay [6], 6.22 z-score. In assay [7], this sequence yielded a binding signal of 5.49 z-score.
Turning to “CCGATTAACATCAAAACGTCCCCTGATGTTAATCGGGTCTTGATTCGCTTGACGCTGCTG”, the binding signal in assay [1] turned out to be 6.23 z-score; in assay [2], 6.41 z-score; in assay [3] it was 6.45 z-score; in assay [4], 5.34 z-score; in assay [5], 5.03 z-score; in assay [6], 6.19 z-score. In assay [7], this sequence had a binding signal of 5.59 z-score.
As to “CCGATTAACATCACGGGGGGTACTGATGTTAATCGGGTCTTGATTCGCTTGACGCTGCTG”, the binding signal in assay [1] was determined as 5.05 z-score; in assay [2] it was 3.22 z-score; in assay [3] it was 3.15 z-score; in assay [4] it was 4.54 z-score; in assay [5], 3.63 z-score; in assay [6], 3.58 z-score. This sequence also displayed a binding signal in assay [7] of 3.25 z-score.
As for “CCGATTAACATCAGGGGGATACCTGATGTTAATCGGGTCTTGATTCGCTTGACGCTGCTG”, the binding signal was 7.92 z-score in assay [1]; 7.48 z-score in assay [2]; 6.28 z-score in assay [3]; 6.16 z-score in assay [4]; 8.18 z-score in assay [5]; 8.7 z-score in assay [6]. This sequence also registered a binding signal in assay [7] of 5.56 z-score.
As for “CCGATTAACATCAGAAATCCCCCTGATGTTAATCGGGTCTTGATTCGCTTGACGCTGCTG”, the binding signal in assay [1] was determined as 11.2 z-score; in assay [2] it was 10.5 z-score; in assay [3] it was 10.8 z-score; in assay [4] it was 6.78 z-score; in assay [5], 9.63 z-score; in assay [6], 8.32 z-score. This sequence displayed a binding signal in assay [7] of 7.68 z-score.
As to “CCGATTAACATCAAAAATTTCCCTGATGTTAATCGGGTCTTGATTCGCTTGACGCTGCTG”, the binding signal in assay [1] was found to be 5.61 z-score; in assay [2], 8.92 z-score; in assay [3], 8.77 z-score; in assay [4], 5.47 z-score; in assay [5], 6.05 z-score; in assay [6], 7.58 z-score. The sequence further came in with a binding signal in assay [7] of 5.67 z-score.
As to “CCGATTAACATCAAACTCCCCCTTGATGTTAATCGGGTCTTGATTCGCTTGACGCTGCTG”, the binding signal in assay [1] is 8.05 z-score; in assay [2] it was 6.74 z-score; in assay [3] it was 8.38 z-score; in assay [4], 6.26 z-score; in assay [5] it was 6.54 z-score; in assay [6], 6.59 z-score. In addition, in assay [7], the binding signal stood at 7.29 z-score.
